# Measured values taken from PubChem BioAssay (NCI).
# Compounds without any hit were thinned out: in the full panel of roughly 83,000, 20% have a hit.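 Assay: single dose, 48 h. Readout: percent growth (0 = no net growth; negative = cell death). Active: <10.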 Unmarked numbers belong to inactive results. Activity calls are given as the source filed them.
# System: NCI-H226 lung
# Test: NCI-60 one-dose screen, 48 h (100 = growth as untreated, 0 = no growth, -100 = all killed)
# Conditions: 10 µM
row,Compound,growth
1,Cc1ccc(C)c(COc2cc(NC(=O)c3ccc4c(c3)OCO4)ccc2N(C)S(C)(=O)=O)c1,37%
2,CCOC(=O)c1cc(C(=O)c2ccc(Cl)cc2)n2ccc(-c3cc[n+](CC(=O)c4ccc(OC)cc4)cc3)cc12,102%
3,Clc1ccc(C2=NN=C3C(Cc4ccccc4)=Nc4ccccc4N3C2)cc1,92.8%
4,O=C1c2ccccc2C(=O)c2c1ccc(C(Br)Br)c2[N+](=O)[O-],-1.88% (active)
5,COc1ccc(-c2nc(-c3nc4ccc(C)cc4[nH]3)cc3c2[nH]c2ccccc23)cc1,63.9%
6,C(=N\Nc1ncnc2sc3c(c12)CCNC3)/c1cccc2ccccc12,97.1%
7,CC(=O)N[C@H](C(=O)N[C@@H](CCCNC(=N)N)C(=O)N[C@@H](CCCCN)C(=O)N[C@@H](CCCNC(=N)N)C(=O)NC(C(=O)N[C@@H](CC(C)C)C(=O)N[C@@H](CCCNC(=N)N)C(=O)N[C@@]1(C)CCC/C=C\CCC[C@@](C)(C(=O)N[C@@H](CCCNC(=N)N)C(=O)N[C@@H](CCC(=O)O)C(=O)N[C@@H](CC(C)C)C(=O)N[C@H](C(=O)N[C@@H](CCC(=O)O)C(N)=O)C(C)C)NC(=O)[C@H](CCC(N)=O)NC(=O)[C@H](CC(C)C)NC(=O)[C@H](CC(C)C)NC1=O)[C@@H](C)O)C(C)C (some centres not stated),7.17% (active)
8,Cc1noc(C)c1CSc1ccccc1C(=O)N1CCN(c2cccc(C(F)(F)F)c2)CC1,75.6%
9,C=CCn1c(SCC(=O)Nc2ccc(C(=O)/C=C/c3ccc(OC)cc3)cc2)nnc1-c1ccc(OC)c(OC)c1,82.7%
10,CNC(=O)c1cc(Oc2ccc3c(c2)sc2nc(-c4ccc(N)cc4)cn23)ccn1,61.8%
11,C/C(=N\O)c1ccc(NC(=O)CSc2nnc(-c3ccccc3)n2-c2ccccc2)cc1,72.4%
12,CCN(CC)CCCC(C)Nc1c2ccc(Cl)cc2nc2ccc(OC)cc12 (configuration not stated),36.7%
13,CC[C@@H](C(=O)[C@@H](C)[C@@H](O)[C@H](C)[C@@H]1O[C@@H]([C@@H](CC)C(=O)N(CC)CC)CC[C@@H]1C)C1O[C@]2(C=CC(=O)[C@]3(CC[C@@](C)([C@H]4CC[C@](O)(CC)[C@H](C)O4)O3)O2)[C@H](C)C[C@@H]1C (some centres not stated),13.4%
14,O=S(=O)(Oc1ccc(-c2ccc3sccc3c2)cc1)c1ccccc1,92.5%
15,COc1ccc(-c2cc(-c3ccc(Cl)cc3)nc(SCCCCCCC(=O)NO)n2)cc1OC,69.3%
16,CN1C(=O)C2(Nc3cc(Cl)ccc3S2)c2cc(Cl)ccc21 (configuration not stated),80%
17,Nc1ccc(/C=N/Nc2ccnc3c(O)cccc23)c2cccnc12,84%
18,CN(C)CCOc1ccccc1NC1=C(Cl)C(=O)C(Nc2ccccc2OCCN(C)C)=C(Cl)C1=O,93.9%
19,CCn1c(SCCc2ccccc2)nnc1-c1nn(-c2ccc(Cl)cc2Cl)c(-c2ccc(Cl)cc2)c1C,58%
20,C=CCNCCN1C(=O)c2ccc3c4c(ccc(c24)C1=O)C(=O)N(CCNCC=C)C3=O,-51.6% (active)
21,COc1cc(C)ccc1Oc1nc(Nc2ccc(N3CCOCC3)cc2)ncc1NC(=O)Nc1cc(C(F)(F)F)cc(C(F)(F)F)c1,84.3%
22,COc1cccc(CNc2cccc3cn[nH]c23)c1O,87.6%
23,NS(=O)(=O)Oc1ccc(NC(=O)C2CCCCCC2)cc1,100%
24,COc1ccc(-c2n[nH]nc2-c2cc(OC)c3c(c2OC)OCO3)cc1,75%
25,CCCN(CCC)C(=O)[C@H](CC)[C@@H]1CC[C@@H](C)[C@@H]([C@H](C)[C@@H](O)[C@@H](C)C(=O)[C@H](CC)C2O[C@]3(C=C[C@@H](O)[C@]4(CC[C@@](C)([C@H]5CC[C@](O)(CC)[C@H](C)O5)O4)O3)[C@H](C)C[C@@H]2C)O1 (some centres not stated),-2.4% (active)
26,COc1cc(-c2nc3ccccc3o2)cc(CN2CCCCC2)c1O,78.8%
27,CC(=O)N[C@H](C(=O)N[C@@H](CCCNC(=N)N)C(=O)N[C@@H](CCCCN)C(=O)N[C@@H](CCCNC(=N)N)C(=O)N[C@]1(C)CCC/C=C\CCC[C@@](C)(C(=O)N[C@@H](CC(C)C)C(=O)N[C@@H](CC(C)C)C(=O)N[C@@H](CCC(N)=O)C(=O)N[C@@H](CCC(=O)O)C(=O)N[C@@H](CCCNC(=N)N)C(=O)N[C@@H](CCC(=O)O)C(=O)N[C@@H](CC(C)C)C(=O)N[C@H](C(=O)N[C@@H](CCC(=O)O)C(N)=O)C(C)C)NC(=O)[C@H](CCCNC(=N)N)NC(=O)[C@H](CC(C)C)NC1=O)C(C)C,102%
